Article PMC11062922 (Nature Chemical Biology, 2023)
Read-outs that look alike come from different tables or passages of the source.

Legend:
Design in all cases: species or system human, MV4-11 + K-562 + COLO205 + SK-N-BE2 + OVCAR-8
ACVR1B = conditions: read-out: apparent Kd; compound concentrations:100 nM and 1000 nM (sheet 'Samples'); n = 1
DDR1 = conditions: read-out: apparent Kd; compound concentrations:100 nM and 1000 nM (sheet 'Samples'); n = 1
DDX3X;DDX3Y = conditions: read-out: apparent Kd; compound concentrations:100 nM and 1000 nM (sheet 'Samples'); n = 1
MAPK10 = conditions: read-out: apparent Kd; compound concentrations:100 nM and 1000 nM (sheet 'Samples'); n = 1
MAPK14 = conditions: read-out: apparent Kd; compound concentrations:100 nM and 1000 nM (sheet 'Samples'); n = 1
MAPK9 = conditions: read-out: apparent Kd; compound concentrations:100 nM and 1000 nM (sheet 'Samples'); n = 1
MAPKAPK2 = conditions: read-out: apparent Kd; compound concentrations:100 nM and 1000 nM (sheet 'Samples'); n = 1
NLK = conditions: read-out: apparent Kd; compound concentrations:100 nM and 1000 nM (sheet 'Samples'); n = 1
ACVR1 = conditions: read-out: apparent Kd, n = 1
CDK16 = conditions: read-out: apparent Kd; compound concentrations:100 nM and 1000 nM (sheet 'Samples'); n = 1
CDK17 = conditions: read-out: apparent Kd; compound concentrations:100 nM and 1000 nM (sheet 'Samples'); n = 1
CDK6 = conditions: read-out: apparent Kd; compound concentrations:100 nM and 1000 nM (sheet 'Samples'); n = 1
CDK9 = conditions: read-out: apparent Kd; compound concentrations:100 nM and 1000 nM (sheet 'Samples'); n = 1
EIF2AK1 = conditions: read-out: apparent Kd; compound concentrations:100 nM and 1000 nM (sheet 'Samples'); n = 1
GSK3A = conditions: read-out: apparent Kd, n = 1
GSK3B = conditions: read-out: apparent Kd, n = 1
ICK = conditions: read-out: apparent Kd; compound concentrations:100 nM and 1000 nM (sheet 'Samples'); n = 1
MAPK7 = conditions: read-out: apparent Kd; compound concentrations:100 nM and 1000 nM (sheet 'Samples'); n = 1
PDGFRB = conditions: read-out: apparent Kd; compound concentrations:100 nM and 1000 nM (sheet 'Samples'); n = 1
PIM2 = conditions: read-out: apparent Kd; compound concentrations:100 nM and 1000 nM (sheet 'Samples'); n = 1
TAOK2 = conditions: read-out: apparent Kd; compound concentrations:100 nM and 1000 nM (sheet 'Samples'); n = 1
PRKD2 = conditions: read-out: apparent Kd, n = 1
PRKD3 = conditions: read-out: apparent Kd, n = 1
TGFBR1 = conditions: read-out: apparent Kd; compound concentrations:100 nM and 1000 nM (sheet 'Samples'); n = 1
SLK = conditions: read-out: apparent Kd; compound concentrations:100 nM and 1000 nM (sheet 'Samples'); n = 1
STK10 = conditions: read-out: apparent Kd; compound concentrations:100 nM and 1000 nM (sheet 'Samples'); n = 1
BCR = conditions: read-out: apparent Kd; compound concentrations: 100 nM and 1000 nM (sheet 'Samples'), CATDS: 0.114797180795753; n = 1
CDKL5 = conditions: read-out: apparent Kd; compound concentrations: 100 nM and 1000 nM (sheet 'Samples'), CATDS: 0.10101184649506401; n = 1
CSNK2A1;CSNK2A3 = conditions: read-out: apparent Kd; compound concentrations: 100 nM and 1000 nM (sheet 'Samples'), CATDS: 0.137145274912611; n = 1
CSNK2A2 = conditions: read-out: apparent Kd; compound concentrations: 100 nM and 1000 nM (sheet 'Samples'), CATDS: 0.22568308322630501; n = 1
ADCK1 = conditions: read-out: apparent Kd; compound concentrations: 100 nM and 1000 nM (sheet 'Samples'), CATDS: 4.4524563972159897E-2; n = 1
ADK = conditions: read-out: apparent Kd; compound concentrations: 100 nM and 1000 nM (sheet 'Samples'), CATDS: 4.5787667935106503E-2; n = 1
CDK4 = conditions: read-out: apparent Kd; compound concentrations: 100 nM and 1000 nM (sheet 'Samples'), CATDS: 4.6312693671670499E-2; n = 1
CSNK1D = conditions: read-out: apparent Kd; compound concentrations: 100 nM and 1000 nM (sheet 'Samples'), CATDS: 7.6669822847603902E-2; n = 1
CSNK1E = conditions: read-out: apparent Kd; compound concentrations: 100 nM and 1000 nM (sheet 'Samples'), CATDS: 6.5483605156218705E-2; n = 1
MAP4K5 = conditions: read-out: apparent Kd; compound concentrations: 100 nM and 1000 nM (sheet 'Samples'), CATDS: 6.0957264613737197E-2; n = 1
PRKACA = conditions: read-out: apparent Kd; compound concentrations: 100 nM and 1000 nM (sheet 'Samples'), CATDS: 6.9210809350161107E-2; n = 1
PRKACB = conditions: read-out: apparent Kd; compound concentrations: 100 nM and 1000 nM (sheet 'Samples'), CATDS: 6.0886440238293899E-2; n = 1
PRKCD = conditions: read-out: apparent Kd; compound concentrations: 100 nM and 1000 nM (sheet 'Samples'), CATDS: 6.5587395591723996E-2; n = 1
PRKCQ = conditions: read-out: apparent Kd; compound concentrations: 100 nM and 1000 nM (sheet 'Samples'), CATDS: 0.20872331441348899; n = 1
RPS6KB1 = conditions: read-out: apparent Kd; compound concentrations: 100 nM and 1000 nM (sheet 'Samples'), CATDS: 6.31408503509263E-2; n = 1
TNIK = conditions: read-out: apparent Kd; compound concentrations: 100 nM and 1000 nM (sheet 'Samples'), CATDS: 0.113919393065207; n = 1
[1] = compound concentrations:100 nM and 1000 nM (sheet 'Samples')

CNc1ncc2cc(Oc3ccc(F)cc3F)c(=O)n(C)c2n1 [RO5083957-000]
potency estimated from few doses (ACVR1B): 853 nM
potency estimated from few doses (DDR1): 958 nM
potency estimated from few doses (DDX3X;DDX3Y): 1740 nM
potency estimated from few doses (MAPK10): 1750 nM
potency estimated from few doses (MAPK14): 618 nM
potency estimated from few doses (MAPK9): 1640 nM
potency estimated from few doses (MAPKAPK2): 843 nM
potency estimated from few doses (NLK): 1800 nM

CCN1CCN(CCCC(=O)Nc2n[nH]c3nc(-c4ccc(O)cc4)c(Br)cc23)CC1 [SB-731579]
potency estimated from few doses (ACVR1; [1]): 914 nM
potency estimated from few doses (CDK16): 1220 nM
potency estimated from few doses (CDK17): 986 nM
potency estimated from few doses (CDK6): 1070 nM
potency estimated from few doses (CDK9): 1180 nM
potency estimated from few doses (EIF2AK1): 201 nM
potency estimated from few doses (GSK3A; [1]): 4.8 nM
potency estimated from few doses (GSK3B; [1]): 20.1 nM
potency estimated from few doses (ICK): 1420 nM
potency estimated from few doses (MAPK7): 1360 nM
potency estimated from few doses (PDGFRB): 145 nM
potency estimated from few doses (PIM2): 557 nM
potency estimated from few doses (TAOK2): 1350 nM

Cc1cccc(-c2nc(C)cc(Nc3ccncc3)n2)n1 [GSK257997A]
potency estimated from few doses (ACVR1B): 431 nM
potency estimated from few doses (PRKD2; [1]): 408 nM
potency estimated from few doses (PRKD3; [1]): 1590 nM
potency estimated from few doses (TGFBR1): 75.9 nM

COc1ccc2cc(-c3c(-c4ccncc4)nc(-c4ccc(S(C)=O)cc4C)n3C)ccc2c1 (stereo not shown) [SB-630812]
potency estimated from few doses (ACVR1B): 288 nM
potency estimated from few doses (SLK): 2250 nM
potency estimated from few doses (STK10): 1990 nM

COc1cccc(-n2ncc3c(N/N=C/c4ccc(S(C)(=O)=O)cc4)ncnc32)c1 [GW811168X]
potency estimated from few doses (ACVR1; compound concentrations: 100 nM and 1000 nM (sheet 'Samples'), CATDS: 0.17536774799610499): 555 nM
potency estimated from few doses (BCR): 1420 nM
potency estimated from few doses (CDKL5): 2130 nM
potency estimated from few doses (CSNK2A1;CSNK2A3): 907 nM
potency estimated from few doses (CSNK2A2): 365 nM
potency estimated from few doses (GSK3A; compound concentrations: 100 nM and 1000 nM (sheet 'Samples'), CATDS: 0.157775642803201): 677 nM
potency estimated from few doses (GSK3B; compound concentrations: 100 nM and 1000 nM (sheet 'Samples'), CATDS: 0.15091586406642499): 740 nM

Cc1n[nH]c2ccc(-c3cc(OC[C@@H](N)Cc4c[nH]c5ccccc45)cnc3-c3ccoc3)cc12.Cc1n[nH]c2ccc(-c3cc(OC[C@@H](N)Cc4c[nH]c5ccccc45)cnc3-c3ccoc3)cc12.O=C(O)C(F)(F)F.O=C(O)C(F)(F)F.O=C(O)C(F)(F)F [GSK562689A]
potency estimated from few doses (ADCK1): 2150 nM
potency estimated from few doses (ADK): 1830 nM
potency estimated from few doses (CDK4): 1720 nM
potency estimated from few doses (CSNK1D): 302 nM
potency estimated from few doses (CSNK1E): 464 nM
potency estimated from few doses (MAP4K5): 577 nM
potency estimated from few doses (PRKACA): 396 nM
potency estimated from few doses (PRKACB): 579 nM
potency estimated from few doses (PRKCD): 462 nM
potency estimated from few doses (PRKCQ): 41.7 nM
potency estimated from few doses (PRKD2; compound concentrations: 100 nM and 1000 nM (sheet 'Samples'), CATDS: 0.17196563894613301): 57.2 nM
potency estimated from few doses (PRKD3; compound concentrations: 100 nM and 1000 nM (sheet 'Samples'), CATDS: 0.24703755989756301): 32.3 nM
potency estimated from few doses (RPS6KB1): 518 nM
potency estimated from few doses (TNIK): 123 nM
